Mito fusion act: qHTS Assay for Small Molecule Inhibitors of Mitochondrial Division or Activators of Mitochondrial Fusion; S. cerevisiae fusion-defective mutant growth rescue, CellTiterGlo 48 h; Potency, µM (top dose mostly 46.1 µM), inactives show top-dose growth rescue (activation), usual class: activators; hit rate 0.23% among 320,000; also: % of control where 0% means no effect; nearly all actives have a fitted effect of over 45% in size
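Temperature-sensitive fusion-defective S. cerevisiae (e.g. fzo1-1, mgm1-5) were grown with compound in YPEG medium (3% ethanol, 3% glycerol) for 48 hours at 37C. Growth rescue was measured as viability by CellTiterGlo luminescence after 10 minutes at ambient.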
gsp agonist: qHTS for Agonist of gsp, the Etiologic Mutation Responsible for Fibrous Dysplasia/McCune-Albright Syndrome: qHTS; gsp mutant cells, cAMP HTRF, 30 min; Potency, µM (highest dose often 76.9 µM), inactives show at the highest dose activation (cAMP increase), hits mostly activators; hit rate 0.13% among 340,000; active = well fitted activation curve with a large enough effect; inconclusive = small, poorly fitted or top-dose-only effect, or another doubt; inactive = no such curve, though single readings can be large or run the other way; cell line not stated here;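 also: phosphodiesterase inhibitor Ro 20-1724 added with compounds to block cAMP breakdown; nearly all actives have a fitted effect of over 60% in size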
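Cells stably selected in G418 were plated at 2000/well, grown 16-24 hr, then given compounds in DMSO with the PDE inhibitor […] (300 uM solution added) for 30 min at 37C; cAMP was read by HTRF.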
12-LOX inh: Primary qHTS assay for inhibitors of human arachidonate 12S-lipoxygenase (ALOX12): Round 2 | Polyunsaturated fatty acid lipoxygenase ALOX12 (Homo sapiens), P18054 | purified 12hLO, xylenol orange hydroperoxide absorbance | Potency, µM (doses to about 108 µM), inactives show at the top dose activity change, negative = inhibition, actives largely listed as inhibitors | hit rate 1.1% among 580,000 | AID 1671190, 2021; also: % is scaled to controls: 0 for no effect and ±100 for the full control effect
Target sequence (P18054 whole entry, looked up): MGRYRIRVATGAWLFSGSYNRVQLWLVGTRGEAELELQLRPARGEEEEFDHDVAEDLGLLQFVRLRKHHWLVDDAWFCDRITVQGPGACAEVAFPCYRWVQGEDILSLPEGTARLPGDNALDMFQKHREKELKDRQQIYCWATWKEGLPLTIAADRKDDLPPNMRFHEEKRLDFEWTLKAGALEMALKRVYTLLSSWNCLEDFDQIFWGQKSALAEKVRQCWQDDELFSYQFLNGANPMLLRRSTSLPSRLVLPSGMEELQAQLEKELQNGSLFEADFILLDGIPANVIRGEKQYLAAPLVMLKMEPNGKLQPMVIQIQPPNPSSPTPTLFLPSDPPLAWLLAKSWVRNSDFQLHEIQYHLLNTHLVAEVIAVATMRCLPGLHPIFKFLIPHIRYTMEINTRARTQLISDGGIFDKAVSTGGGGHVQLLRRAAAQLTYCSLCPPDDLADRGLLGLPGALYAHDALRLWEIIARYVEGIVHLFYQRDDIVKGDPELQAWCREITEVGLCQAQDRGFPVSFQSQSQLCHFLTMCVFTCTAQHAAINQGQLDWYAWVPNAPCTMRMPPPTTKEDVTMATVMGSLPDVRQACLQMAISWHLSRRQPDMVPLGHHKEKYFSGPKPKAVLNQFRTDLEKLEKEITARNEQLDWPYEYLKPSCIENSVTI
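Purified human 12hLO (150 nM final) in 25 mM Hepes, 0.01% Triton X-100, pH 7.0 was preincubated 15 min at room temperature with compound. Then 40 uM arachidonic acid was added, 30 min. Hydroperoxide was read by Fe-XO absorbance ratio 573/405 nm.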
FUS yeast rescue: qHTS for Suppressors of FUS Proteinopathy: Primary screen using FUS-linked yeast assay. hit rate 0.24% among 390,000. AID 1347120, 2019. Potency, µM (highest dose often 76.6 µM), most hits filed as activators. S. cerevisiae FUS-expressing, growth rescue, OD600, 24 h;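 also: plate controls were DMSO vehicle for no effect and reference control for full effect; nearly all actives have a fitted effect of over 55% in size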
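Cultures pregrown in 2.5% raffinose medium are shifted to minimal medium containing 2% galactose to express toxic FUS. Compounds are tested at several concentrations. After 24hr at 30C, growth is quantified at 600 nm absorbance.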
gsp antagonist: qHTS for Antagonists of gsp, the Etiologic Mutation Responsible for Fibrous Dysplasia/McCune-Albright Syndrome: qHTS | Potency, µM (highest dose often 76.9 µM), inactives show at the highest dose activity change, negative = inhibition, hits mostly inhibitors | hit rate 0.4% among 340,000 | AID 624288, 2012 | gsp-mutant cells, cAMP HTRF, 30 min; calls by dose curve; cell line not stated here;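 also: intracellular cAMP measured with PDE inhibitor Ro 20-1724 present during compound exposure; % is scaled to controls: 0 for no effect and ±100 for the full control effect; nearly all actives have a fitted effect of over 65% in size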
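Cells in G418 medium, seeded 16-24 h, 37C; buffer exchange to DPBS + 1 mM CaCl2, 0.5 mM MgCl2, 0.05% BSA; cpds in DMSO + […] (300 uM stock), 30 min 37C; HTRF cAMP detection.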
Starred values were filed as active, the others as inactive; i = inactive; ? = inconclusive; · = no result shown; [ ] = another dose, or the depositor's remark. An excerpt weighted towards active compounds, which were near 1.6% of everything screened. Unless noted, calls follow the shape of the dose curve; as a rule, active = well fitted curve in the direction sought with a large enough effect; inconclusive = small, poorly fitted or top-dose-only effect, or another doubt; inactive = no such curve, though single readings can be large; an effect the other way counts as inactive or inconclusive. Potency is read from the fitted curve at half-maximal effect.

SMILES | Mito fusion act | gsp agonist | 12-LOX inh | FUS yeast rescue | gsp antagonist
CC(C)CCn1cnc2c1c(=O)n(CC(=O)Nc1cc(F)ccc1F)c(=O)n2Cc1ccccc1 | · | · | 5% | · | ·
O=C(NCc1nc2ccccc2[nH]1)C1=C[C@@H](c2ccc(C(F)(F)F)cc2)C[C@@H](OCc2ccc(CO)cc2)O1 | · | 17% | 18% | 32µM* | -12%
Cc1ccc(OCC(=O)NNC(=O)C2CCN(c3ncnc4sc(C)c(C)c34)CC2)cc1 | -6% | 38%[15.4 µM] | -2% | i | -25%
CCOC(=O)C(=CNNc1cccc(Cl)c1)C(=O)OCC | -2% | 1%[15.4 µM] | 13µM* | i | 2%
CC1C(=O)Nc2ccc(-c3csc(NC4CCCC4)n3)cc21 (configuration not stated) | · | · | 16µM* | · | ·
COc1cc(/C=C2\SC(N3CCCCC3)=NC2=O)cc(OC)c1OC | 5µM* | 4% | ? | i | 15%
COC(=O)C1=C(C(=O)OC)SC(=C(Cl)C(=S)Sc2ccccn2)S1 | · | · | 4.5µM* | · | ·
CCCCS(=O)(=O)CCS(=O)(=O)CCCC | · | · | 29% | · | ·
COc1ccc(S(=O)(=O)N2CCN(CC(=O)c3[nH]c(C)c(C(C)=O)c3C)CC2)cc1OC | -1% | 2% | 429% | · | ?
COCC(=O)Nc1nc2ccccc2s1 | 0% | -23% | -24% | i | -7%
O=C(Cc1ccccc1)NCCNC(=O)c1cc(=O)[nH]c2ccccc12 | · | · | 25% | · | ·
CC(=O)N1CCn2c3c(c4cc(C)ccc42)CCCC31 (configuration not stated) | -16% | -17% | -12% | i | 0%
CC[Si](C)(CC)COC(=O)CCC[N+](C)(C)C | · | · | 28µM* | · | ·
O=C1C(Cl)=C(NCCc2ccccc2)C(=O)c2ccccc21 | · | 27% | 4µM* | i | ?
O=c1cc2c(nn1Cc1ccc(F)cc1)-c1ccccc1CC2 | 13µM* | -20% | -8% | i | 2%
Cc1ccccc1CN1CCC2(CC1)COCCN2C(=O)OCc1ccccc1 | · | · | 7%[176 µM] | · | ·
O=C1c2ccccc2NC(c2ccc(-c3cccc([N+](=O)[O-])c3)o2)N1O (configuration not stated) | 23% | -31% | ? | · | -16%
COCCNC(=O)CNC(=O)c1nn(-c2ccc(OC)cc2OC)c(=O)c2ccccc12 | · | · | -27% | · | ·
COCCN(CCOC)C(=O)c1cc2c(=O)n3ccccc3nc2s1 | 0% | 4µM* | -11% | ? | 45%
CCOc1ccc(-c2[nH]nc3c2C(c2c(F)cccc2Cl)C(C#N)=C(N)O3)cc1OC (configuration not stated) | · | · | -9% | · | ·
O=C(Cn1nc2n(c1=O)CCCC2)Nc1ccc2c(c1)OCO2 | · | · | 5% | · | ·
Cc1cc(NS(=O)(=O)c2ccc(NC(=S)NC(=O)c3cccc(S(=O)(=O)N(C)C)c3)cc2)no1 | -7% | 4% | ? | i | -5%
COc1ccc(/C=C(\C#N)c2nc3ccccc3[nH]2)c(OC)c1 | · | · | 57% | · | ·
Cc1ccc(C(=O)NNC(=S)NC(=O)c2ccc(Cl)cc2)cc1 | 0% | ? | ? | i | 2%
CCOC(=O)NNC(=S)NCC1CCCO1 (configuration not stated) | · | · | 6.3µM* | · | ·
Cn1c(=O)c2[nH]c(SCCN3CCOCC3)nc2n(C)c1=S | · | 27% | 32µM* | i | ?
CCOc1ccc(S(=O)(=O)N(CC)CC)cc1NC(=O)CSCc1c(C)noc1C | 6% | 10µM* | 18% | · | 1%
COc1ccc(CC(=O)N2Cc3ccccc3CC3(CCCN(C)C3)C2)cc1 (configuration not stated) | · | · | 10%[6.33 µM] | · | ·
CCOC(=O)N1CCN(C(=O)CSCC(=O)Nc2nc(-c3ccc(Cl)s3)cs2)CC1 | -4% | -29% | 20% | i | 25µM*
